# Data: article PMC8384837, “Expanding the binding specificity for RNA recognition by a PUF domain”
# Positions count from the first letter of the chain named.
# Legend:
# Assay in all cases: yeast three-hybrid, YBZ-1, SC-Leu-His + 0.5 mM 3-AT, 4 days
# Details in all cases: tags: N-Gal4 AD-HA kept; label: inside an RPR1-promoter hybrid RNA with tandem MS2 sites; ssRNA
# PUM1 PUF domain R1-QWR = PUM1 PUF domain R1-QWR (Homo sapiens, UniProt Q14671 828-1176, S863Q;R864W;Q867R)
# Outline: (§1)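 Pumilio-1 PUF domain libraries, randomized (NNK) at the three base-contacting residues of each repeat, were co-expressed with matching RNA elements from a centromeric plasmid in strain YBZ-1 (LexA–MS2 coat fusion, HIS3 reporter). Transformants were plated on SC-Leu (input) and SC-Leu-His + 0.5 mM 3-AT (selection) for four days, and repeat regions were PCR-amplified and Illumina-sequenced. The interaction score is the log2 change in variant frequency from input to selection, with pseudocount 1 where absent.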
# PUM1 PUF domain R6-GFQ = target: T1, PUM1 PUF domain R6-GFQ (Homo sapiens, UniProt Q14671 828-1176, N1043G;Y1044F)
# T1 sequence: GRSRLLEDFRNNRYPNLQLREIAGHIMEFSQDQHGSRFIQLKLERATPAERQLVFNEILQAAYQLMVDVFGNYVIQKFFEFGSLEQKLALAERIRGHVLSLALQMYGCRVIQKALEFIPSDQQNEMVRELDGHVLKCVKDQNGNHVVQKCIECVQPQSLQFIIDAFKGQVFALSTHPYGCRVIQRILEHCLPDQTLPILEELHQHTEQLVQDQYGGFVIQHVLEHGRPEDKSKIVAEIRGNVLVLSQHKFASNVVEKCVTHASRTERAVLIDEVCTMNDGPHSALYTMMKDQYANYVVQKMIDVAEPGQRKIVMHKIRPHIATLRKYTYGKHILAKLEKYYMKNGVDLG
# Outline: as §1
# PUM1 PUF domain R4-MPH = PUM1 PUF domain R4-MPH (Homo sapiens, UniProt Q14671 828-1176, N971M;H972P;Q975H)
# Outline: as §1
# PUM1 PUF domain R8-RWE = PUM1 PUF domain R8-RWE (Homo sapiens, UniProt Q14671 828-1176, N1122R;Y1123W;Q1126E)
# Outline: as §1
# PUM1 PUF domain R6-TWK = target: T2, PUM1 PUF domain R6-TWK (Homo sapiens, UniProt Q14671 828-1176, N1043T;Y1044W;Q1047K)
# T2 sequence: T1 sequence with G216T, F217W, Q220K
# Outline: as §1
# PUM1 PUF domain R5-NRV = PUM1 PUF domain R5-NRV (Homo sapiens, UniProt Q14671 828-1176, C1007N;Q1011V)
# Outline: as §1
# PUM1 PUF domain R5-RMR = PUM1 PUF domain R5-RMR (Homo sapiens, UniProt Q14671 828-1176, C1007R;R1008M;Q1011R)
# Outline: as §1
# PUM1 PUF domain R8-KKV = PUM1 PUF domain R8-KKV (Homo sapiens, UniProt Q14671 828-1176, N1122K;Y1123K;Q1126V)
# Outline: as §1
# PUM1 PUF domain R7-KRV = PUM1 PUF domain R7-KRV (Homo sapiens, UniProt Q14671 828-1176, S1079K;N1080R;E1083V)
# Outline: as §1
# PUM1 PUF domain R3-RAP = PUM1 PUF domain R3-RAP (Homo sapiens, UniProt Q14671 828-1176, C935R;R936A;Q939P)
# Outline: as §1
sequence,measurement,setting,value
GGCUAGAACUAGUGGAUCCCCCGGCGCCCGGCGGCUCGAGCCCGGGUAAGUGUAAAUCGUCUGCAUGCCGCCGGGCGCCAUGCCUGCAGGUCGACUCUAGAAAACAUG,binding signal,PUM1 PUF domain R1-QWR,8.29 log2 enrichment (interaction score)
GGCUAGAACUAGUGGAUCCCCCGGCGCCCGGCGGCUCGAGCCCGGGUAAGUGAAAAUAGUCUGCAUGCCGCCGGGCGCCAUGCCUGCAGGUCGACUCUAGAAAACAUG,binding signal,PUM1 PUF domain R6-GFQ,0.48 log2 enrichment (interaction score)
GGCUAGAACUAGUGGAUCCCCCGGCGCCCGGCGGCUCGAGCCCGGGUAAGUGUAAAUUGUCUGCAUGCCGCCGGGCGCCAUGCCUGCAGGUCGACUCUAGAAAACAUG,binding signal,PUM1 PUF domain R1-QWR,3.12 log2 enrichment (interaction score)
GGCUAGAACUAGUGGAUCCCCCGGCGCCCGGCGGCUCGAGCCCGGGUAAGUGUAAAUAGUCUGCAUGCCGCCGGGCGCCAUGCCUGCAGGUCGACUCUAGAAAACAUG,binding signal,PUM1 PUF domain R4-MPH,3.32 log2 enrichment (interaction score)
same,binding signal,PUM1 PUF domain R6-GFQ,6.29 log2 enrichment (interaction score)
same,binding signal,PUM1 PUF domain R8-RWE,3.03 log2 enrichment (interaction score)
same,binding signal,PUM1 PUF domain R6-TWK,2.26 log2 enrichment (interaction score)
same,binding signal,PUM1 PUF domain R5-NRV,2.44 log2 enrichment (interaction score)
GGCUAGAACUAGUGGAUCCCCCGGCGCCCGGCGGCUCGAGCCCGGGUAAGUGUCAAUAGUCUGCAUGCCGCCGGGCGCCAUGCCUGCAGGUCGACUCUAGAAAACAUG,binding signal,PUM1 PUF domain R5-RMR,3.2 log2 enrichment (interaction score)
GGCUAGAACUAGUGGAUCCCCCGGCGCCCGGCGGCUCGAGCCCGGGUAAGCGUAAAUAGUCUGCAUGCCGCCGGGCGCCAUGCCUGCAGGUCGACUCUAGAAAACAUG,binding signal,PUM1 PUF domain R8-RWE,4.69 log2 enrichment (interaction score)
same,binding signal,PUM1 PUF domain R8-KKV,2.53 log2 enrichment (interaction score)
GGCUAGAACUAGUGGAUCCCCCGGCGCCCGGCGGCUCGAGCCCGGGUAAGUCUAAAUAGUCUGCAUGCCGCCGGGCGCCAUGCCUGCAGGUCGACUCUAGAAAACAUG,binding signal,PUM1 PUF domain R7-KRV,5.35 log2 enrichment (interaction score)
GGCUAGAACUAGUGGAUCCCCCGGCGCCCGGCGGCUCGAGCCCGGGUAAGUGUAAUUAGUCUGCAUGCCGCCGGGCGCCAUGCCUGCAGGUCGACUCUAGAAAACAUG,binding signal,PUM1 PUF domain R3-RAP,3.87 log2 enrichment (interaction score)
GGCUAGAACUAGUGGAUCCCCCGGCGCCCGGCGGCUCGAGCCCGGGUAAGUGUUAAUAGUCUGCAUGCCGCCGGGCGCCAUGCCUGCAGGUCGACUCUAGAAAACAUG,binding signal,PUM1 PUF domain R5-RMR,2.49 log2 enrichment (interaction score)
GGCUAGAACUAGUGGAUCCCCCGGCGCCCGGCGGCUCGAGCCCGGGUAAGUGUGAAUAGUCUGCAUGCCGCCGGGCGCCAUGCCUGCAGGUCGACUCUAGAAAACAUG,binding signal,PUM1 PUF domain R5-NRV,2.59 log2 enrichment (interaction score)
